Screens: PubChem BioAssay, National Center for Advancing Translational Sciences (NCATS)
ALDH1A1 inh – qHTS Assay for Inhibitors of Aldehyde Dehydrogenase 1 (ALDH1A1) | Aldehyde dehydrogenase 1A1 (Homo sapiens), P00352 | Purified ALDH1A1, NADH fluorescence, propionaldehyde substrate | Potency, µM (doses to about 75.3 µM), for the others: top-dose activity, negative = inhibition, actives largely listed as inhibitors | actives 7.3% (n = 220,000) | AID 1030, 2008;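 also: potency is read from the fitted curve at half-maximal effect; plate controls were no enzyme wells and a reference inhibitor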
HPGD inh – qHTS Assay for Inhibitors of HPGD (15-Hydroxyprostaglandin Dehydrogenase) | 15-hydroxyprostaglandin dehydrogenase [NAD(+)] (Homo sapiens), P15428 | purified HPGD, NADH fluorescence kinetic, PGE2 substrate | Potency, µM, without a hit: at the top dose activity change, negative = inhibition, hits mostly inhibitors | actives 4.3% (n = 150,000); also: potency is read from the fitted curve at half-maximal effect
Target sequence (P15428 whole entry, looked up): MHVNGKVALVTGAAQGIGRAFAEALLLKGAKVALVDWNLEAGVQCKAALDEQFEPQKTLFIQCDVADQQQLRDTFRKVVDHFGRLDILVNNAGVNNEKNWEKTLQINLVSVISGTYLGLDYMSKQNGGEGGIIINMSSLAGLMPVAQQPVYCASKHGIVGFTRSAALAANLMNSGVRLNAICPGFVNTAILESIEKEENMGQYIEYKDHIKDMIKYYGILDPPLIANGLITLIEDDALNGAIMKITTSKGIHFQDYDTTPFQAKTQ
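NADH formation kinetics: reaction with 30 uM PGE2 and 1 mM NAD+ (final), 20 nM enzyme, Tris-HCl pH 8 with Tween 20, after 15 min compound preincubation at room temperature. Fluorescence change, last versus first of five reads.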
PNC assembly inh – High Content Assay for Compounds that inhibit the Assembly of the Perinucleolar Compartment; PC3M PTB-GFP, PNC prevalence imaging, 16 h; active compounds read low; activity change (PNC), negative = inhibition, % at 10 µM; actives 3.1% (n = 140,000);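 active = readout at or below -70, meaning at least 70% loss of cells showing the perinucleolar compartment, a nuclear body marking cancer cells; inconclusive = readout between -30 and a set limit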;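 also: plate controls were DMSO wells for no effect and camptothecin positive control wells for full effect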
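Read-out is percentage of cells bearing a perinucleolar compartment, from automated 20x imaging of fixed, Hoechst-stained PC3M PTB-GFP cells. Cells were seeded 4 h, then exposed 16 h to compound (23 nl of library stock) in duplicate plates.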
* = called active by the depositor; ? = inconclusive; . = no result given; [ ] = remark or other dose. Rows were chosen to be rich in hits. Some 11% of all compounds tested hit in one or more screens of this group. Unless noted, calls follow the shape of the dose curve; as a rule, active = well fitted inhibition curve with a large enough effect (not every such curve was filed as active); inconclusive = small, poorly fitted or top-dose-only effect, or another doubt; inactive = no such curve, though single readings can be large or run the other way. Unless noted, % is scaled to controls: 0 for no effect and ±100 for the full control effect.

SMILES | ALDH1A1 inh | HPGD inh | PNC assembly inh
Cc1cccc(CNc2ncnc3ccc(-c4c(C)noc4C)cc23)c1 | 4% | 13µM* | .
O=C(O)c1ccc2c(=O)n(-c3ccccc3F)c(=S)[nH]c2c1 | -5% | . | .
C=CCOc1c(Cl)cc(CNc2ccc3[nH]c(=O)[nH]c3c2)cc1OC | 1% | -11% | -20
C[C@]12C[C@H](O)CC(CO)(CO)C1[C@H](O)C[C@@]13CC4[C@@H](CC12)[C@@]4(C)C3 (stereo partly specified) | -11% | 1% | .
CN(CCC#N)C(=O)COC(=O)/C=C/c1cccs1 | 7% | . | .
CCOC(=O)C1CCN(c2c(NC3CCCCCCC3)c(=O)c2=O)CC1 | ? | -16% | 42
C=CCNC(=O)c1ccc(-c2nc(-c3ccc(Cl)c(Cl)c3)cs2)cc1 | 0% | -23% | 57
COCC(=O)NCCSc1c(C)[nH]c2ccccc12 | 3% | ? | ?
O=C(c1ccc2ccccc2n1)N1CCN(c2ccccc2)CC1 | 7% | 1% | 42
Cc1noc(NS(=O)(=O)c2ccc(NC(=O)CSc3n[nH]c(-c4ccccc4)n3)cc2)c1C | -13% | 4.5µM* | -17
C=CCn1c(C)cc(C(=O)COC(=O)c2ccc3c(c2)NC(=O)CS3)c1C | ? | 22µM* | -81*
O=c1c2c(-c3cccs3)csc2ncn1-c1ccccc1 | ? | -11% | ?
Cn1c(=O)c2c(nc(N3CCCCCC3)n2CC(O)COc2ccccc2)n(C)c1=O (stereo unspecified) | 1.6µM* | -9% | 35
COc1ccc(CNC(=O)Cn2nnc(-c3ccc(NC(=O)C4CCCCC4)cc3)n2)cc1 | 4% | -9% | -22
COc1cccc(NC(=O)Cc2nc(-c3ccccc3)sc2-c2ccc(C)cc2)c1 | 25µM* | ? | 80
COc1c(Cl)cc(Cl)cc1CNCCO | 0% | . | .
COc1cccc(C2C(C#N)=C(N)OC3=C2C(=O)CC(c2ccco2)C3)c1OCc1ccc(F)cc1 (stereo unspecified) | -7% | -21% | 12
CS(=O)(=O)Nc1ccc(S(=O)(=O)Nc2nccs2)cc1 | -5% | 4% | -29
O=C(Nc1ccc(Cl)cc1)N1CCC(c2nc(-c3ccc(F)cc3)no2)CC1 | -11% | -20% | ?
CCOc1ccccc1CNS(=O)(=O)c1ccc2[nH]c(=O)sc2c1 | ? | -22% | -107*
CC(=O)Cc1cc(O)c2ccccc2c1OC(=O)c1ccccc1 | -2% | . | .
CC(NC(=O)c1ccc(-c2cc(C(F)(F)F)ccc2Cl)o1)c1ccccc1 (stereo unspecified) | 10% | -17% | 12
COc1ccc(N(C(=O)c2ccco2)S(=O)(=O)c2cccc([N+](=O)[O-])c2)cc1 | -13% | ? | 70
Cc1ccc(SCC(=O)OCn2nnc3ccccc3c2=O)cc1C | -1% | -20% | ?
O=C1NC(=O)c2cc([N+](=O)[O-])ccc21 | 2% | -9% | .
SMILES | ALDH1A1 inh | HPGD inh | PNC assembly inh
COC(=O)c1ccccc1NC(=O)CSc1nc(N)cc(N)n1 | 25µM* | -16% | 15
CC(C)C(=O)c1cc2c(cc1NC(=O)c1cccs1)OCCO2 | ? | ? | 93
CN1CCN(c2nc3c(c(=O)[nH]c(=O)n3C)n2CCCSc2ncccn2)CC1 | ? | -7% | ?
NNC(=O)c1sccc1OCc1ccc(Cl)cc1 | 2.2µM* | . | .
Cc1ccc(N2C(=O)CCC2(C(N)=O)c2ccccc2)cc1 (stereo unspecified) | 9% | . | .
O=C(NCCN1CCc2ccccc2C1)C1CCN(S(=O)(=O)N2CCC3(CC2)OCCO3)CC1 | ? | -9% | 88
N#Cc1cccc(N=c2ssnc2Cl)c1 | 1.3µM* | . | .
Cc1cc(C)n(CC(=O)N/N=C/c2cccc([N+](=O)[O-])c2)n1 | -11% | -9% | 38
COc1cccc(NC(=S)/C(=C(\[O-])c2ccc(OC(F)F)cc2)[n+]2ccccc2)c1 | 20µM* | . | .
CCOC(=O)C1Cn2c(nc3c(c2=O)C2(CCCC2)Cc2ccccc2-3)S1 (stereo unspecified) | ? | ? | -103*
CC(C)(C)NC(=O)C(=O)NCCC1=CCCCC1 | 17% | -4% | -11
CC(C)C(=O)N1CCN(c2ccc([N+](=O)[O-])cc2Cl)CC1 | 14µM* | -8% | 12
O=C(c1ccc(Cl)c(F)c1F)N1CCCC1 | 12% | 20µM* | -8
Cc1ccc(CSCC(=O)N2CCN(Cc3ccc4c(c3)OCO4)CC2)cc1 | ? | -7% | -25
COc1ccccc1/C=C/C(=O)NC(=S)Nc1ccc(S(=O)(=O)N(C)c2ccccc2)cc1 | 28µM* | -22% | -18
Cc1cc(-c2csc(NC(=O)c3ccc(=O)n(C)n3)n2)c(C)n1CC1CCCO1 (stereo unspecified) | 20µM* | -10% | ?
Nc1cc(=O)[nH]c(N2CCN(c3ccccc3)CC2)n1 | -4% | . | .
